The results in this text go back to PubChem BioAssay.

Calls of active or inactive are those of the source.

Experiment [1] in a line: small molecules captured by biotinylated probe aFSTL3 – biochemical, small-molecule microarray, fluorescence 635/667, stem cell growth factor project, primary screen (AID 1064).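 Further: measures binding of the biotinylated anti-FSTL3 antibody to printed compounds.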 The conditions noted are these: higher = more signal.
The nature of experiment [2]: binders from COS7 lysate, DM2A8 probe, primary screen, torsin A project, cell lysate, small-molecule microarray, fluorescence 635/667 (AID 1065). The conditions noted are these: higher = more signal, COS7 lysate expressing mutant human TOR1A.
Experiment [3] can be described thus: small molecules captured by biotinylated probe aFGF2 – biochemical, small-molecule microarray, fluorescence 635/667, stem cell growth factor project, primary screen (AID 1067).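 Further: measures binding of biotinylated aFGF2 protein to printed compounds on slides; z-score merges feature fluorescence and signal-to-noise across triplicate slides.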 The conditions noted are these: higher = more signal.
The nature of experiment [4]: small molecules captured by biotinylated probe aFGF10 – biochemical, small-molecule microarray, fluorescence 635/667, stem cell growth factor project, primary screen (AID 1071).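 Further: score merges 667 nm spot intensity and signal to noise from triplicate slides.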 Conditions: higher = more signal.
The target of experiment [5] is Neurogenic locus notch homolog protein 2 (Homo sapiens) (UniProt Q04721). Put plainly: small molecules binding Notch2 protein – biochemical, small-molecule microarray, 635 nm fluorescence, stem cell growth factors, primary screen (AID 1073). The conditions noted are these: higher = more signal.
The target in experiment [6] is Pro-neuregulin-1, membrane-bound isoform (Homo sapiens) (UniProt Q02297). Put plainly: small molecules binding neuregulin-1 protein – biochemical, small-molecule microarray, fluorescence 635/667, psychiatric disease protein project, primary screen (AID 1075).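 Further: score combines 667 nm spot fluorescence with signal to noise.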 The conditions noted are these: NRG1 binding, 635 nm fluorescence, higher = more signal.
In experiment [7] the test system is Neuregulin-1 EGF-like domain. Put plainly: small molecules binding NRG1 EGF domain – biochemical, small-molecule microarray, 635 nm fluorescence, primary screen (AID 1081).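 Further: binding of the protein to compounds printed on small-molecule microarray slides.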 Conditions: higher = more signal.
The nature of experiment [8]: FRG1 expression reporter modulators in myotubes – cell-based, C2C12 myotubes, firefly/Renilla luciferase, luminescence, FRG1 inhibition for FSHD, primary screen (AID 1084). The conditions noted are these: FRG1 promoter luciferase, higher = more signal, called active from +8 up or from −8 down.
Experiment [9] in a line: small molecules captured by biotinylated probe aFST – biochemical, small-molecule microarray, fluorescence 635/667, stem cell growth factor project, primary screen (AID 1086).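 Further: score merges 667 nm fluorescence with signal-to-noise of each printed compound spot.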 Conditions: higher = more signal.
Experiment [10] can be described thus: binders of probe aHhip on microarray, primary screen, stem cell growth factor project, biochemical, small-molecule microarray, fluorescence 635/667 (AID 1087).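 Further: score merges spot fluorescence at 667nm with spot signal to noise ratio.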 Conditions: higher = more signal.
Experiment [11] relates to PRMT1 (protein arginine N-methyltransferase 1). Put plainly: small molecules binding arginine methyltransferase PRMT1 – biochemical, small-molecule microarray, 635 nm fluorescence, primary screen (AID 1088).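 Further: binding of Prmt1 protein to compounds spotted on small-molecule microarray slides.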 Conditions: higher = more signal.
Experiment [12] can be described thus: growth effects on S. cerevisiae YJM789 – YJM789 clinical isolate, OD600, 24 h, basal, primary screen (AID 1089).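 Further: growth of clinical yeast isolate S. cerevisiae YJM 789 seeded 1000 cells per well; test concentration not given here.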 Conditions: higher = more signal, called active from +8 up or from −8 down.
The nature of experiment [13]: S. pombe growth modifiers, basal conditions – strain 972, OD600, 24 h, no modulator, primary screen (AID 1090).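 Further: basal condition with compound alone and no growth modifier present; test concentration not given here.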 Conditions: S. pombe 972 growth, higher = more signal, called active from +8 up or from −8 down.
A short description of experiment [14]: budding yeast growth modifiers under rapamycin – strain BY4716, OD600, 96 h, primary screen (AID 1091). Further: test concentration not given here. The conditions noted are these: S. cerevisiae BY4716 + rapamycin, higher = more signal, called active from +8 up or from −8 down.
The target of experiment [15] is Torsin-1A-interacting protein 2 (Homo sapiens) (UniProt Q8NFQ8). As to the kind of experiment: small molecules binding lysate-expressed LULL1 – cell lysate, human LULL1 lysate, 635/667 nm fluorescence, primary screen (AID 1092).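 Further: probe is lysate of COS7 cells overexpressing human LULL1; score merges per-feature 667 nm fluorescence with signal-to-noise.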 The conditions noted are these: small-molecule microarray, hLULL1 lysate binding, 635 nm fluorescence; higher = more signal.
A short description of experiment [16]: optical density change of DRC41 E. coli – strain DRC41, OD650, 24 h, E. coli filamentation project, primary screen (AID 1093).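 Further: MC1000 strain lacking acrAB efflux and sulA so SOS filamentation is blocked; test concentration not given here.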 Conditions: E. coli DRC41 growth, higher = more signal, called active from +8 up or from −8 down.
The nature of experiment [17]: probe aLefty2 binding to arrayed compounds – biochemical, biotinylated probe, 635/667 nm fluorescence, primary screen (AID 1094).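 Further: score merges spot fluorescence near 667 nm with spot signal-to-noise ratio.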 Conditions: small-molecule microarray, higher = more signal.
Experiment [18] has as its system Noggin (protein binding on small-molecule microarray). As to the kind of experiment: small molecules binding Noggin protein – biochemical, 635/667 nm fluorescence, primary screen (AID 1095).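 Further: score merges 667 nm feature fluorescence with signal to noise over triplicate slides.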 The conditions noted are these: 635 nm fluorescence, higher = more signal.
The target in experiment [19] is Neurogenic locus notch homolog protein 3 (Homo sapiens) (UniProt Q9UM47). Put plainly: small molecules binding NOTCH3 protein – biochemical, 635/667 nm fluorescence, primary screen (AID 1096). The conditions noted are these: small-molecule microarray, 635 nm fluorescence, higher = more signal.
A short description of experiment [20]: probe aEGFR binding to arrayed compounds – biochemical, biotinylated probe, 635/667 nm fluorescence, primary screen (AID 1097).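 Further: probe is a biotinylated anti-EGFR antibody binding compounds printed on slides; score combines fluorescence near 667 nm and signal to noise of each spot.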 The conditions noted are these: small-molecule microarray, higher = more signal.

Torsin-1A-interacting protein 2 (Homo sapiens), sequence (Q8NFQ8 whole entry, looked up): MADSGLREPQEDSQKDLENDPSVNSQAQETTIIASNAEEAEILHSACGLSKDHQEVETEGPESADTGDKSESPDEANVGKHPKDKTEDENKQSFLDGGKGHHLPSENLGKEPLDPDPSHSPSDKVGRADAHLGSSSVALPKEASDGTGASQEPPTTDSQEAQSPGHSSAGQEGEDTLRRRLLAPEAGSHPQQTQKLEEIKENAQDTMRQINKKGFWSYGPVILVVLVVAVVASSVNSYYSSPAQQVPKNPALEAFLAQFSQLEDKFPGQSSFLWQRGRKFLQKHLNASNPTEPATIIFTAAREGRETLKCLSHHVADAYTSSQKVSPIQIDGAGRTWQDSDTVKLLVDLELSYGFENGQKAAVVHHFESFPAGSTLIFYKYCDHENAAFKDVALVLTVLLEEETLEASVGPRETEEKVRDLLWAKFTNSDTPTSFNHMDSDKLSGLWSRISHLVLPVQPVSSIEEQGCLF
Pro-neuregulin-1, membrane-bound isoform (Homo sapiens), sequence (Q02297 whole entry, looked up, the tested form may be a part, canonical isoform): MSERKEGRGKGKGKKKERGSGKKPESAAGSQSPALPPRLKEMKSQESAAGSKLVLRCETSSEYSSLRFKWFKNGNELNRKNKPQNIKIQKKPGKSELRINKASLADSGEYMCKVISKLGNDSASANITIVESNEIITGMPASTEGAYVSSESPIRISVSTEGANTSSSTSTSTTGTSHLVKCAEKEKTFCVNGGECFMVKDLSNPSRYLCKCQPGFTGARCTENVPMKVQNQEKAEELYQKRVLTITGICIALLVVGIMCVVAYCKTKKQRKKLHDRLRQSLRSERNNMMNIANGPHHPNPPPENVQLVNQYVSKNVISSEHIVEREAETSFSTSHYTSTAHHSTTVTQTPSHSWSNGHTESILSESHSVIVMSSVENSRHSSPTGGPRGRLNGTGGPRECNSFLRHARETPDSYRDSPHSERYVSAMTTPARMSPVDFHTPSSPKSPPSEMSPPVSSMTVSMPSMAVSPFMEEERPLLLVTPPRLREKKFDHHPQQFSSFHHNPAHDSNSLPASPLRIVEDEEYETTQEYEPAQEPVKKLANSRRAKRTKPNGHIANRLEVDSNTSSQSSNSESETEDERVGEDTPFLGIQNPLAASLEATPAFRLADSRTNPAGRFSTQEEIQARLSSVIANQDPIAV
Neurogenic locus notch homolog protein 3 (Homo sapiens), sequence (Q9UM47 whole entry, looked up): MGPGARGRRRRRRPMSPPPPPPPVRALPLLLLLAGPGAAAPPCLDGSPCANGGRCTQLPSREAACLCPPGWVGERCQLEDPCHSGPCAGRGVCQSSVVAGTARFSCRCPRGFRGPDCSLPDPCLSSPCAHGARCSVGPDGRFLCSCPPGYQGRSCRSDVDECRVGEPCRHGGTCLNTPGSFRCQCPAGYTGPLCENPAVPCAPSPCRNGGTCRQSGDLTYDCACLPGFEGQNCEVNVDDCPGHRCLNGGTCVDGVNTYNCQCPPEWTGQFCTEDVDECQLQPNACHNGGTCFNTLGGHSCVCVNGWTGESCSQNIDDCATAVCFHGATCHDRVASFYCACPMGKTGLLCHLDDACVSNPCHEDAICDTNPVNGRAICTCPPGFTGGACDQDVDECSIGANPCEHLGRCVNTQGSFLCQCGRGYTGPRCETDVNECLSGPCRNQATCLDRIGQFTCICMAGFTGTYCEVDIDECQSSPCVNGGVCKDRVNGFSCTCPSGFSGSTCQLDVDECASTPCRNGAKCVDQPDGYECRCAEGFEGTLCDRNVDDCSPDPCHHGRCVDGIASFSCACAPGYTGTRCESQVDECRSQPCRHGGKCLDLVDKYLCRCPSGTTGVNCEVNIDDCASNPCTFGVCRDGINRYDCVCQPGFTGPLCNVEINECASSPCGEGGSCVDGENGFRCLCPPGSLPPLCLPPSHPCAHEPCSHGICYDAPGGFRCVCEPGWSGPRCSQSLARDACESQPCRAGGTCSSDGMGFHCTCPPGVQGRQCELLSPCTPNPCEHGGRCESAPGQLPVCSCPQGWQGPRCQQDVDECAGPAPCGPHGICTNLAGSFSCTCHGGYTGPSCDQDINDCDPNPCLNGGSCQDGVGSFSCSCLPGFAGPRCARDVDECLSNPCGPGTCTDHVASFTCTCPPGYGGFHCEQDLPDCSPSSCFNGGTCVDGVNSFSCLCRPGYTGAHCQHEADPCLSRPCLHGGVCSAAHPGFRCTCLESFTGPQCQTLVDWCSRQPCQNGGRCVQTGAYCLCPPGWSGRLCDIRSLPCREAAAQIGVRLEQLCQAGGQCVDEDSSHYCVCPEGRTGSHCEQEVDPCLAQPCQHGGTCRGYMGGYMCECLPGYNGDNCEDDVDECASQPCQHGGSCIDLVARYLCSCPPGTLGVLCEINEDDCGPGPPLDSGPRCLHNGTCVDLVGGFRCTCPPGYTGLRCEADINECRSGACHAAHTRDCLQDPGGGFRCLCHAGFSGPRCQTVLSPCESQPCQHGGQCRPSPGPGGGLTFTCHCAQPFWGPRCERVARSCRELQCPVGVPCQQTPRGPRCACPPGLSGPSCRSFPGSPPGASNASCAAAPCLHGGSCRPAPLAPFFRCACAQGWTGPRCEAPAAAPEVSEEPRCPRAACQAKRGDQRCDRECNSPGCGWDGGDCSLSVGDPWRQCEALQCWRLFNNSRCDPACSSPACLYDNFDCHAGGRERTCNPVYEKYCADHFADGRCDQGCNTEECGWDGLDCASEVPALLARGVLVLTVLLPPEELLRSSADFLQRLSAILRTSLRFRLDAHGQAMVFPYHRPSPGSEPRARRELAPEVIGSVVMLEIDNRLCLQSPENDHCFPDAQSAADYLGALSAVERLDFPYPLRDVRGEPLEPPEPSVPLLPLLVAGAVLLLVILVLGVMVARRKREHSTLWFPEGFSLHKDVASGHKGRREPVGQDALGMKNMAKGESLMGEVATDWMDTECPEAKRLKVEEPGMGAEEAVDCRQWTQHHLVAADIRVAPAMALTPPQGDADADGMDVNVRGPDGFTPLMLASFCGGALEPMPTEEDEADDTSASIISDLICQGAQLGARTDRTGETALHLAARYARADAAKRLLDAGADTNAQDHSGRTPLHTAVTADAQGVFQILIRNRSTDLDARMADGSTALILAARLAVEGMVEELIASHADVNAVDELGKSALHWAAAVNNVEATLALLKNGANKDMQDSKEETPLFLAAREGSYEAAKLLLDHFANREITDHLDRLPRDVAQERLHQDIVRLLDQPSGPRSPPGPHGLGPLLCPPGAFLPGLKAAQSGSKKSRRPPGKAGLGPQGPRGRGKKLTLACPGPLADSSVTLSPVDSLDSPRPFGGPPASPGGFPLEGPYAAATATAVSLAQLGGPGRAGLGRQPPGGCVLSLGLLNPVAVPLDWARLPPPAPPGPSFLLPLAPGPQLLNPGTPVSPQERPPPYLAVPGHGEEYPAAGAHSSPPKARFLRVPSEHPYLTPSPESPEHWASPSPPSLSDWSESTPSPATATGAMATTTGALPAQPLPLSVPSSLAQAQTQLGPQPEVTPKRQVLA

As for `CCN1C(=O)[C@H]2[C@H]3[C@H](O)[C@H](O)CC(=O)[C@@H]3CC[C@H]2C1=O`, the composite z-score in [1] is -0.676; in [2] it was 0.0277; in experiment [3], -0.0692; in experiment [4], 0.463; in experiment [5] it was 0.575; in experiment [6] it was 0.379. In addition, the composite z-score in experiment [7] is 1.01; in experiment [9], 0.276; in [10], -0.226; in experiment [11] it was 0.705; in experiment [15] it was 1.36; in experiment [17], -0.145. In addition, the composite z-score in experiment [18] is 0.441; in [19], 0.717; in experiment [20], -0.0115. The z-score in experiment [8] is -0.136 (inactive); in [12], 0.0074 (inactive); in experiment [13], -0.268 (inactive); in experiment [14], -0.139 (inactive); in experiment [16], 0.439 (inactive).

For `CO[C@H]1COC(=O)CC=C[C@H](C)[C@@H](OC)COC(=O)[C@@H](C)NC(=O)CC=C[C@@H]1C`, the composite z-score in experiment [1] is -0.548; in [2] it was 1.9; in [3], -0.177; in [4], 0.0365; in experiment [5] it was -0.411; in experiment [6], -0.255. In addition, the composite z-score was 0.515 in experiment [7]; -0.251 in experiment [9]; -0.196 in experiment [10]; 1.53 in experiment [11]; -1.92 in [15]; -0.148 in experiment [17]. The composite z-score in experiment [18] is 1.54; in experiment [19], 0.0946; in experiment [20], -0.0727. Also, the z-score in experiment [8] is 0.447 (inactive); in experiment [12], -1.02 (inactive); in [13], 0.0386 (inactive); in experiment [14], -1.67 (inactive); in experiment [16], -0.804 (inactive).

Take `Cc1ccc(S(=O)(=O)n2c3ccccc3c3nnc(C(=O)c4ccccc4)nc32)cc1`: the composite z-score in experiment [1] was -0.474; in [2], 0.338; in experiment [3], -0.0603; in experiment [4] it was 0.316; in experiment [5], 0.197; in experiment [6], -0.457. Further, the composite z-score is 0.355 in experiment [7]; 0.141 in experiment [9]; -0.137 in [10]; -0.875 in experiment [11]; -0.0929 in experiment [15]; -0.122 in experiment [17]. In addition, the composite z-score is 0.0828 in [18], -0.467 in experiment [19] and 0.0099 in experiment [20]. In addition, the z-score in experiment [8] is 49.6 (active); in experiment [12] it was -0.232 (inactive); in experiment [13], -0.683 (inactive); in experiment [14], 0.881 (inactive); in [16], 0.878 (inactive).

For `O=C(NN=C1C[C@@H](O)[C@@H](O)[C@@H]2[C@@H]3C(=O)N(C4CCCCC4)C(=O)[C@@H]3CC[C@@H]12)OCc1ccccc1`, the composite z-score in experiment [1] was -0.107; in experiment [2], 0.2; in experiment [3], -0.0667; in experiment [4] it was 0.0505; in [5], -0.103; in experiment [6], -0.32. Also, the composite z-score in experiment [7] was -0.235; in [9] it was 0.818; in experiment [10], -0.16; in experiment [11] it was -0.492; in experiment [15], -0.181; in experiment [17], -0.372. Moreover, the composite z-score in experiment [18] is -0.248; in experiment [19] it was 0.256; in experiment [20], -0.0262. Also, the z-score was 0.448 (inactive) in experiment [8]; 0.313 (inactive) in [12]; -0.452 (inactive) in [13]; -0.157 (inactive) in experiment [14]; 0.572 (inactive) in experiment [16].

As for `CCOC(=O)[C@H](Cc1ccccc1)NC(=O)CCC1CC(OC(=O)NCc2cccc3ccccc23)CC2(CCCC(COC(=O)NCCC(C)C)O2)O1` (stereo not given in full), the composite z-score is -0.499 in experiment [1]; 0.283 in experiment [2]; -0.0895 in experiment [3]; 0.0687 in experiment [4]; -0.756 in experiment [5]; -0.348 in [6]. Besides, the composite z-score in experiment [7] was 0.751; in [9], -0.219; in [10], -0.0994; in experiment [11] it was -0.923; in experiment [15], 0.284; in experiment [17], 0.0062. Further, the composite z-score in experiment [18] was 0.0111; in [19], -0.435; in experiment [20], -0.128. Also, the z-score is 1.41 (inactive) in experiment [8]; -1.04 (inactive) in experiment [12]; -0.0031 (inactive) in experiment [13]; -1.36 (inactive) in [14]; -0.444 (inactive) in [16].
